The source of these data is PubChem BioAssay.

Active and inactive are the calls of the source.

For test [1], the system named is PRMT1 (protein arginine N-methyltransferase 1). In words: PRMT1 binders on small-molecule microarrays, primary screen, biochemical, small-molecule microarray, 635 nm fluorescence (AID 1088).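 Also: binding of Prmt1 protein to compounds spotted on small-molecule microarray slides.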 Conditions: small-molecule microarray binding, higher = more signal.
A short description of test [2]: yeast growth modulation, basal conditions, primary screen, YJM789 clinical isolate, OD600, 24 h (AID 1089).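 Also: growth of clinical yeast isolate S. cerevisiae YJM 789 seeded 1000 cells per well; test concentration not given here.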 As to conditions: S. cerevisiae YJM789 growth, higher = more signal, called active from +8 up or from −8 down.
The nature of test [3]: fission yeast growth modulation, primary screen, strain 972, OD600, 24 h, no modulator (AID 1090).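 Also: basal condition with compound alone and no growth modifier present; test concentration not given here.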 Conditions: S. pombe 972 growth, higher = more signal, called active from +8 up or from −8 down.
Test [4] can be described thus: S. cerevisiae growth modulation with rapamycin, primary screen, strain BY4716, OD600, 96 h (AID 1091). Also: test concentration not given here. Conditions: higher = more signal, called active from +8 up or from −8 down.
Test [5] addresses Torsin-1A-interacting protein 2 (Homo sapiens) (UniProt Q8NFQ8). In words: LULL1 binders on small-molecule microarray, primary screen, cell lysate, human LULL1 lysate, 635/667 nm fluorescence (AID 1092).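 Also: probe is lysate of COS7 cells overexpressing human LULL1; score merges per-feature 667 nm fluorescence with signal-to-noise.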 Conditions: hLULL1 lysate binding, 635 nm fluorescence, higher = more signal.
The nature of test [6]: E. coli growth modulation, two-sided OD650, primary screen, E. coli filamentation project, strain DRC41, 24 h (AID 1093).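 Also: MC1000 strain lacking acrAB efflux and sulA so SOS filamentation is blocked; test concentration not given here.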 Conditions: OD650, 24 h, higher = more signal, called active from +8 up or from −8 down.
Test [7] in a line: small-molecule microarray binders of probe aLefty2, primary screen, biochemical, biotinylated probe, 635/667 nm fluorescence (AID 1094).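 Also: score merges spot fluorescence near 667 nm with spot signal-to-noise ratio.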 Conditions: higher = more signal.
Test [8] deals with Noggin (protein binding on small-molecule microarray). The test is described as follows: Noggin binders on small-molecule microarray, primary screen, biochemical, 635/667 nm fluorescence (AID 1095).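 Also: score merges 667 nm feature fluorescence with signal to noise over triplicate slides.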 As to conditions: 635 nm fluorescence, higher = more signal.
Test [9] concerns the target Neurogenic locus notch homolog protein 3 (Homo sapiens) (UniProt Q9UM47). The test is described as follows: NOTCH3 binders on small-molecule microarray, primary screen, biochemical, 635/667 nm fluorescence (AID 1096). Conditions: NOTCH3 binding, 635 nm fluorescence, higher = more signal.
Test [10] in a line: small-molecule microarray binders of probe aEGFR, primary screen, biochemical, biotinylated probe, 635/667 nm fluorescence (AID 1097).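 Also: probe is a biotinylated anti-EGFR antibody binding compounds printed on slides; score combines fluorescence near 667 nm and signal to noise of each spot.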 As to conditions: higher = more signal.

Neurogenic locus notch homolog protein 3 (Homo sapiens), sequence (Q9UM47 whole entry, looked up): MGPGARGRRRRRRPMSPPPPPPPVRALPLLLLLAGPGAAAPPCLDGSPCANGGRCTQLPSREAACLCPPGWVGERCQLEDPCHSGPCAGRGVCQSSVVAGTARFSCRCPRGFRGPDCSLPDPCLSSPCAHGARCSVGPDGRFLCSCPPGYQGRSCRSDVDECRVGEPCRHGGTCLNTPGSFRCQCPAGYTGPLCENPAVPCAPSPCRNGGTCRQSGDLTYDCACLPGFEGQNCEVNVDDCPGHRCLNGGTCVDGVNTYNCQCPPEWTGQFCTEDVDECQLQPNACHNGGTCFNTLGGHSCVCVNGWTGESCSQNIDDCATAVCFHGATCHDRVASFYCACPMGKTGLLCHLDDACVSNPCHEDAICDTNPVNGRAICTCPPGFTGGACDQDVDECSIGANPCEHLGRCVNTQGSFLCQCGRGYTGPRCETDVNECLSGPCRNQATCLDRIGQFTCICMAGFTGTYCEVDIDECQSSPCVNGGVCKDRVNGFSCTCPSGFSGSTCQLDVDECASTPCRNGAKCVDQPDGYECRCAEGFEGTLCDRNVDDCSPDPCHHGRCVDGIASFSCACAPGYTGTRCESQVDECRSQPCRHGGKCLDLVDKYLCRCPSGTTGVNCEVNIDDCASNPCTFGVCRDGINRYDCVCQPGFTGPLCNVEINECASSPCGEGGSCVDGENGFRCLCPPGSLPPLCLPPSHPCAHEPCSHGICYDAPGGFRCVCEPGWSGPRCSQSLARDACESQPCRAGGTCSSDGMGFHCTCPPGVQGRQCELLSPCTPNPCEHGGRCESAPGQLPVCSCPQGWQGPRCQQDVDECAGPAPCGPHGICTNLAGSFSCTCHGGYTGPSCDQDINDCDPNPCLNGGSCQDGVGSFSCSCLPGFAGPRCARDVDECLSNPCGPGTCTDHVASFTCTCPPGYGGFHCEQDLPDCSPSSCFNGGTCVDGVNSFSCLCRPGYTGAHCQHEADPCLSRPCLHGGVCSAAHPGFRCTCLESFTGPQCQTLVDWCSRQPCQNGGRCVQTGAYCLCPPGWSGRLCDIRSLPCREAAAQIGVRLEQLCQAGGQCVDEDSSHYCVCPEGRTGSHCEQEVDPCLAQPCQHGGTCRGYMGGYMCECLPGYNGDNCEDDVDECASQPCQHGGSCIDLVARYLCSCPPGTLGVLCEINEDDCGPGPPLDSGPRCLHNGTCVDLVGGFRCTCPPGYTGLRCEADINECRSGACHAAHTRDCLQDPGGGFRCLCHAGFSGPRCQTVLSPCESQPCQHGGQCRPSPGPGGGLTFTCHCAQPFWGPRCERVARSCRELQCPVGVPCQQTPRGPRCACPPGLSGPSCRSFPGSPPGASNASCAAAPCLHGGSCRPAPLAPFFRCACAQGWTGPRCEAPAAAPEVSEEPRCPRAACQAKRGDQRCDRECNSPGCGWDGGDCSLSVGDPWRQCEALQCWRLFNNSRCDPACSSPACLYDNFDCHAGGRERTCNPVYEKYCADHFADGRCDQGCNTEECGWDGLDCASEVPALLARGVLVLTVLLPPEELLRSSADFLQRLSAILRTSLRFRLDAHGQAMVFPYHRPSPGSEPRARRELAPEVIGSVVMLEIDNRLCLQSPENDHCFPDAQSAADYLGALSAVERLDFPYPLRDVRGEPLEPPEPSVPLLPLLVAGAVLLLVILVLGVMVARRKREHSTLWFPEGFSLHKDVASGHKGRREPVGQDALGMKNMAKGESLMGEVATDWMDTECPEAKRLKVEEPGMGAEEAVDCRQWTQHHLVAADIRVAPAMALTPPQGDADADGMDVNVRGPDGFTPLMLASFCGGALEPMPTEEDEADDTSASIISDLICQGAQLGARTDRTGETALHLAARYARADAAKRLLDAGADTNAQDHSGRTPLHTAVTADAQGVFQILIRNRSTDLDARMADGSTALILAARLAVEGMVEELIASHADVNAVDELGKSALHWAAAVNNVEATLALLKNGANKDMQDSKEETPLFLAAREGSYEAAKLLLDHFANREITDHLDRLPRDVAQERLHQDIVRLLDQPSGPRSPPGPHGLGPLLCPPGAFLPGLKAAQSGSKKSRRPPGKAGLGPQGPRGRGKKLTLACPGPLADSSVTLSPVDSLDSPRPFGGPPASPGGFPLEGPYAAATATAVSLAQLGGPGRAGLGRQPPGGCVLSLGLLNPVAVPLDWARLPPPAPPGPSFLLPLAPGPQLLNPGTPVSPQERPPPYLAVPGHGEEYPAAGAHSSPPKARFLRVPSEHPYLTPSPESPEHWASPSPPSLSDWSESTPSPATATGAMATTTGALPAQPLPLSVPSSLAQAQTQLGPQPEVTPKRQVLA
Torsin-1A-interacting protein 2 (Homo sapiens), sequence (Q8NFQ8 whole entry, looked up): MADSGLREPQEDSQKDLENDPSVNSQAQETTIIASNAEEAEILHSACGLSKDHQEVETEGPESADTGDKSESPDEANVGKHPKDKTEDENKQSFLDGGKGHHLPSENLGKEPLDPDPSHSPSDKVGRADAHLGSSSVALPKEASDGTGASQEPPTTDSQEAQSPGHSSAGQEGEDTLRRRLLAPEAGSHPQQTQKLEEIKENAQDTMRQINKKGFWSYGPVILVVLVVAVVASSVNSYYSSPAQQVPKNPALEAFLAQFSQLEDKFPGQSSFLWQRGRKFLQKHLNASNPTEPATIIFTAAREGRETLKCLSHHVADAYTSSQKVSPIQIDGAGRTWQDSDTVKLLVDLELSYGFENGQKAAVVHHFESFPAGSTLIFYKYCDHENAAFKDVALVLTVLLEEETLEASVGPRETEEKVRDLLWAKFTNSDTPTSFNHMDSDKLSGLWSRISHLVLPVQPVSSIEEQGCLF

For `Cc1ccc(C(C)CC(O)C2C=CC3C(=O)N(c4ccccc4)C(=O)C3N2Nc2ccc(C#N)cc2)o1` (stereo not given), the composite z-score in [1] amounted to 1.55; in test [5] it was 3.46; in test [7], 0.188; in [8], 0.383; in test [9], 1.13; in test [10], 0.122. The z-score is -26 (active) in test [2], -16.8 (active) in test [3], -3.16 (inactive) in [4] and -0.0931 (inactive) in test [6].

`C=C(C(=O)CC[C@H](OC(=O)c1ccccc1-c1ccccc1C(=O)O)c1ccccc1OCCO)C(C)C`: the composite z-score was 1.41 in [1]; 1.46 in test [5]; -0.199 in [7]; 0.695 in test [8]; 0.257 in test [9]; -0.194 in [10]. For the same molecule, the z-score is 0.574 (inactive) in test [2], -0.788 (inactive) in test [3], -0.927 (inactive) in test [4] and 0.968 (inactive) in [6].

Take `CCCCCCCCCCC(O)C1C=CC2C(=O)N(C)C(=O)C2N1Nc1cc(OC)c(OC)c(OC)c1` (stereo not given): the composite z-score in [1] was -0.415; in test [5], 1.54; in test [7] it was -0.161; in test [8], -1.3; in test [9], -0.713; in test [10], -0.189. The z-score was 0.692 (inactive) in [2], 0.134 (inactive) in [3], -1.17 (inactive) in test [4] and -1.74 (inactive) in test [6].

`O=C1C2C=CC(C(O)c3ccc(I)cc3)N(Nc3ccccc3)C2C(=O)N1c1ccccc1` (stereo not given): the composite z-score was 1.34 in test [1]; 3.31 in test [5]; 0.265 in test [7]; -0.369 in [8]; 0.82 in test [9]; 0.0352 in test [10]. Besides, the z-score in test [2] is -0.165 (inactive); in test [3], 0.912 (inactive); in test [4], 0.879 (inactive); in test [6] it was -0.882 (inactive).

As for `COC(=O)[C@@]1(Cc2ccc(F)cc2)[C@H]2c3cc(C(=O)N(C)C)n(Cc4c(CO)[nH]cc(C)c4=O)c3C[C@H]2CN1C(=O)c1ccccc1`, the composite z-score in test [1] was -0.51; in test [5], 1.63; in test [7], 0.378; in test [8] it was -0.115; in test [9], -0.032; in test [10], 0.297. Moreover, the z-score is 0.342 (inactive) in test [2], -0.392 (inactive) in test [3], 0.796 (inactive) in test [4] and -0.893 (inactive) in [6].

As for `COCCCNC(=O)[C@@]1(c2ccc([N+](=O)[O-])cc2)CC(=O)N(C(C)C)[C@@H]1c1ccc(CO)cc1`, the composite z-score in test [1] is 0.197; in test [5], 0.15; in [7], 0.701; in test [8], -0.363; in test [9] it was -0.617; in test [10], -0.071. The z-score was -0.411 (inactive) in test [2], -0.46 (inactive) in test [3], -0.363 (inactive) in [4] and 0.409 (inactive) in [6].

`CN(C)CCCCCCNC(=O)[C@@H]1C[C@@H]2C(=O)N[C@@H](CCCCN)C(=O)N2[C@@H]1c1ccc(O)cc1`: the composite z-score worked out at 1.54 in [1]; 4.67 in test [5]; 1.87 in test [7]; 2.25 in [8]; 1.02 in [9]; 1.31 in [10]. The z-score was -0.38 (inactive) in test [2], -3.54 (inactive) in [3], -0.958 (inactive) in test [4] and 1.98 (inactive) in test [6].

In the case of `COCCOC(=O)N1C(=O)[C@@]2(c3cc(C#CC4=CCCCC4)ccc31)[C@H](C(=O)N1CCCCCCC1)[C@H]1C(=O)O[C@H](c3ccccc3)[C@H](c3ccccc3)N1[C@@H]2c1ccc(OCCO)cc1`, the composite z-score in test [1] was found to be 1.22; in [5] it was 0.973; in test [7], 0.726; in [8] it was 1.52; in test [9], 1.06; in test [10], 0.265. For the same molecule, the z-score was 0.175 (inactive) in test [2], -0.534 (inactive) in test [3], 1.62 (inactive) in [4] and -0.909 (inactive) in test [6].

For the molecule `CO[C@H]1O[C@H](CO)[C@@H](OC(=O)c2ccc(Br)cc2)[C@@H]2OC(=O)[C@H](Cc3ccccc3)C/C=C/C[C@@H](Cc3ccccc3)C(=O)O[C@@H]12`, the composite z-score in test [1] is 0.965; in test [5], 1.63; in [7] it was 0.13; in test [8] it was 0.413; in test [9], 0.181; in test [10] it was -0.176. For the same molecule, the z-score in test [2] was -1.92 (inactive); in test [3], -1.19 (inactive); in test [4], 0.161 (inactive); in test [6] it was 2.14 (inactive).

As for `COCCOC(=O)N1C(=O)[C@@]2(c3cc(C#Cc4ccc(OC)cc4)ccc31)[C@H](C(=O)NC[C@H](O)c1ccccc1)[C@H]1C(=O)O[C@H](c3ccccc3)[C@H](c3ccccc3)N1[C@@H]2c1ccc(OCCO)cc1`, the composite z-score in [1] is 1.54; in test [5] it was 2.87; in test [7] it was -0.0412; in [8], 1.32; in test [9], 1.04; in test [10] it was -0.0532. Further, the z-score in [2] was 1.62 (inactive); in test [3] it was 1.74 (inactive); in [4], 7.18 (inactive); in test [6] it was 1.38 (inactive).

With `CCN(CC)c1ccc(N2CC=CC34O[C@@H]5/C=C\CCC(C)OC(=O)C5[C@H]3C(=O)N(C(C)CO)[C@@H]4C2=O)cc1` (stereo not given in full), the composite z-score in [1] was 0.41; in test [5], -0.139; in test [7], -0.149; in test [8], 0.07; in [9] it was -0.419; in test [10], -0.206. In addition, the z-score in test [2] is 0.217 (inactive); in test [3] it was -1.41 (inactive); in test [4], -0.0932 (inactive); in test [6], 1.13 (inactive).

Consider `CCOC(=O)C1=CC[C@@H](c2ccccc2)N(S(=O)(=O)c2ccc(C)cc2)[C@H]1C=Cc1ccccc1`, for which the composite z-score was 0.238 in test [1]; 2.32 in test [5]; -0.0146 in test [7]; -0.452 in test [8]; 0.258 in [9]; -0.0828 in test [10]. Besides, the z-score in test [2] was 0.403 (inactive); in [3] it was 2.4 (inactive); in test [4], 1.46 (inactive); in [6], -0.812 (inactive).

For the molecule `C=C(COC)/C(=C/C[C@H](OC(C)=O)c1cccc(OCCO)c1)c1cnc2ccccc2c1`, the composite z-score in test [1] was 1.53; in test [5], 2.18; in test [7], -0.0415; in [8] it was 1.64; in [9] it was 1.04; in [10] it was -0.0267. In addition, the z-score in test [2] is 1.25 (inactive); in [3], -0.0332 (inactive); in [4], 1.03 (inactive); in test [6] it was -0.094 (inactive).

As to `C=C(COC)/C(=C/C[C@@H](OC(=O)c1ccncc1)c1ccccc1OCCO)c1cc(C(=O)OC)ccc1OC`, the composite z-score was 0.768 in [1]; 0.703 in test [5]; -0.106 in test [7]; -0.341 in test [8]; -0.0686 in [9]; -0.178 in test [10]. The z-score was -0.833 (inactive) in [2], -0.778 (inactive) in [3], 0.351 (inactive) in test [4] and 0.0184 (inactive) in test [6].
